# PubChem BioAssay (NCI)
# About 83,000 compounds went through this panel and 20% of them were active in at least one assay; those are over-represented in the sample as a whole.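 Percent growth is the endpoint: 0 to 100 indicates growth inhibition (40 means 60% inhibition), 0 means no net growth, and negative values indicate cell death.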 Values without a mark were called inactive. Active and inactive are the calls of the source. Rule for the calls: active = growth percent below 10; inactive = the rest.
# Assays:
# Test in all cases: NCI-60 one-dose screen, 48 h (100 = growth as untreated, 0 = no growth, -100 = all killed)
# Settings in all cases: 10 µM unless noted
# NCI-H23 lung = system: NCI-H23 lung
# NCI-H322M lung = system: NCI-H322M lung
# HOP-62 NSCLC = system: HOP-62 NSCLC
# NCI-H460 lung = system: NCI-H460 lung
# HOP-92 NSCLC = system: HOP-92 NSCLC
# NCI-H522 lung = system: NCI-H522 lung
# A549/ATCC NSCLC = system: A549/ATCC NSCLC
# 786-0 renal = system: 786-0 renal
# COLO 205 colon = system: COLO 205 colon
SMILES,growth (NCI-H23 lung),growth (NCI-H322M lung),growth (HOP-62 NSCLC),growth (NCI-H460 lung),growth (HOP-92 NSCLC),growth (NCI-H522 lung),growth (A549/ATCC NSCLC),growth (786-0 renal),growth (COLO 205 colon)
Cc1csc(/N=C(N)/N=C(\N)c2cccs2)n1,90.5%,100%,103%,104%,69.1%,98.9%,102%,112%,109%
Cn1c(SCC(=O)c2ccc(Br)cc2)nc2ccccc2c1=O,85.3%,95.8%,105%,102%,91.3%,86.4%,96.3%,91.2%,121%
COC(=O)CNC(=O)c1cccc(-c2cc(=O)c3c(OC)c(OC)c(OC)cc3o2)c1,98.1%,85.4%,119%,98.7%,67.6%,99.6%,101%,104%,114%
N#Cc1c(-c2cccs2)cc(-c2cnccn2)nc1SCC(=O)N/N=C/c1ccncc1,102%,116%,106%,108%,98.4%,96.1%,107%,104%,118%
Cc1ccc(C(=O)CSc2nc3ccccc3c(=O)n2C)cc1,79.7%,89.1%,94%,95.5%,,85.3%,101%,97.9%,119%
CC(=C(c1ccc(OCCN(C)C)cc1)c1ccc(OCCN(C)C)cc1)c1ccc(Cl)cc1,29.5%,-3.42% (active),-57.8% (active),-71.9% (active),-9.45% (active),-64.5% (active),-65% (active),-67.5% (active),-50% (active)
O=C(CSc1nnc(-c2ccc(Cl)cc2)n1-c1ccccc1)Nc1cccc(F)c1,23.6%,36.7%,50.3%,17.4%,57.8%,52.2%,2.72% (active),0.989% (active),
COc1ccc(C(=NNS(=O)(=O)c2ccc(C)cc2)c2ccccc2)cc1OC,99.5%,92.9%,102%,105%,90.4%,92.4%,96.1%,99.1%,111%
CN(C)CC(=O)Nc1nc(-c2cccc(NS(=O)(=O)c3cccc4c(N(C)C)cccc34)c2)cs1,75.6%,96.2%,103%,92.4%,60.8%,76.7%,80.1%,90.5%,104%
O=[N+]([O-])c1ccc(NC(=S)NNC(=S)Nc2ccc(Br)cc2)cc1,86.1%,63.3%,94.9%,97.6%,99.9%,81.1%,83.9%,99.2%,112%
C#C[C@]1(O)CC[C@H]2[C@@H]3CC=C4c5sc(NCc6ccccc6)nc5CC[C@]4(C)[C@H]3CC[C@@]21C,54.2%,59.9%,14.1%,51.8%,23.1%,80%,52%,-72.3% (active),37%
N#Cc1c(-c2ccc(F)cc2)cc(-c2c[nH]c3ccccc23)nc1-c1c[nH]c2ccccc12,100%,106%,101%,104%,93.4%,97%,101%,99.5%,113%
CC(Nc1c(C#N)cnc2ccc(-c3cncc(-c4n[nH]c(=O)o4)c3)cc12)c1ccccc1 (stereo not drawn),17.4%,-4.15% (active),8.5% (active),11.1%,-20.9% (active),-20% (active),17.7%,9.83% (active),-6.04% (active)
C#CCN(C)CCCOc1ccc(NC(=O)CCCCCCCCC(=O)NO)cc1Cl,54.2%,92.2%,77.6%,81.8%,64.8%,51.9%,72.9%,87.9%,76.1%
CCN(CC)S(=O)(=O)c1ccc(-c2nc(C(Cl)Cl)nc3cc(-c4ccc(F)cc4)nn23)cc1,21.7%,41.4%,10.3%,10.2%,-3.41% (active),79.3%,17.8%,76.5%,8.9% (active)
N#Cc1c(-c2cccs2)cc(-c2cnccn2)nc1SCC(=O)N/N=C/c1ccccc1,40.8%,63.5%,31.1%,17%,42.3%,67.3%,46.8%,17.9%,66.2%
CN(C)S(=O)(=O)c1ccc(-c2nc(C(Cl)Cl)nc3cc(-c4ccc(F)cc4)nn23)cc1,-3.27% (active),31%,9.75% (active),1.94% (active),14.6%,-16.5% (active),7.5% (active),72.6%,2.25% (active)
OCC(Nc1ncnc2ccc(-c3cnc4cnccn34)cc12)c1ccccc1 (stereo not drawn),57.8%,40%,79.8%,89.4%,59.3%,43.5%,74.2%,64.4%,98.2%
CCOC(=O)C1=C(C)NC(C)=C(C(=O)OC(C)C)C1c1cccc(C#N)c1 (stereo not drawn),96.7%,,101%,101%,114%,92.7%,100%,90.6%,114%
